From PubChem BioAssay (NCATS) come the findings set out here.

Values joined by “and” are separate entries in the source; they are usually repeats but may differ in a detail not shown here. Equal values may be shown once. Results filed as inconclusive are left out. Active and inactive are the calls of the source. Calls follow the shape of the dose curve; as a rule, active = well fitted activation curve with a large enough effect; inconclusive = small, poorly fitted or top-dose-only effect; inactive = no such curve, though single readings can be large or run the other way.

Chain of Cellular tumor antigen p53 (Homo sapiens) (P04637 whole entry, looked up): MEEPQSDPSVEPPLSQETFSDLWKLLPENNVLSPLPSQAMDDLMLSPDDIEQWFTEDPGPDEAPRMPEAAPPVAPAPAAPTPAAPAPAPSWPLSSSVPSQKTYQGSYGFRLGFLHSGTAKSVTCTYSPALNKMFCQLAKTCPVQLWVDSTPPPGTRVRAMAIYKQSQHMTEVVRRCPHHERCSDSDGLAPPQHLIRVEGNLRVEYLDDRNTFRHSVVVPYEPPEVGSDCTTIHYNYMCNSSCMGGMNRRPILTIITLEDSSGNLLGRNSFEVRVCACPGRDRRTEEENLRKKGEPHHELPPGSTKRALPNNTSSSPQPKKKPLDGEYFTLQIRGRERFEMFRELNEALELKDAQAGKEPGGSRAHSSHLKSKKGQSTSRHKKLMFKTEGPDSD

The experiment has as its target Cellular tumor antigen p53 (Homo sapiens) (UniProt P04637). The experiment can be described thus: Primary qHTS for small molecule compounds that upregulate eGFP-tagged delta133p53alpha (in N-terminal) cells. (AID 2060322).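 Also: series mostly up to about 56 µM; 0% = DMSO vehicle and 100% = reference activator; nearly all actives have a fitted effect of over 75% in size.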 The settings on record: NCI-H358 eGFP-delta133p53alpha fluorescence, 24 h; activation: stronger effect = higher value. The method in brief:
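NCI-H358 cells pre-induced 24 h with 10 ng/ml doxycycline to express N-terminal eGFP-delta133p53alpha, then dosed 24 h at 37C without doxycycline; fixed, Hoechst-stained, GFP intensity by laser scanning cytometry, normalized to DMSO (0%) and 57.5 uM 5-azacytidine (100%).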
For orientation: Quantitative high-throughput screening tests each substance at several concentrations.
`c1cc(CN2CCCCC2)cc(OCCCNc2nc3ccccc3s2)c1`: the activation was 20.9% (inactive) and -10.6% (inactive). Under `CN1CCc2ccccc2Cc2[nH]c3ccccc3c2CC1` stands -5.31% (inactive). For `CC(=O)Oc1cc(C(C)C)c(OCCN(C)C)cc1C`, the activation is -0.837% (inactive) and 6.26% (inactive). As to `CCCN(CCc1ccccc1)C1CCc2c(O)cccc2C1` (configuration not stated), the activation is -29.6% (inactive).

For the compound `COc1ccc(CCN(C)CCc2ccc(OC)c(OC)c2)cc1OC`, the activation is -16.8% (inactive). The figure for `Cc1cccc(/C=C/c2ccccc2)n1` is -2.77% (inactive). The figure for `COc1ccccc1CNCCCCCCNCCCCCCCCNCCCCCCNCc1ccccc1OC` is -23.6% (inactive); for `COCCOc1cc2ncnc(Cl)c2cc1OCCOC` it is -22.2% (inactive). For the compound `CC(=O)NCCc1c[nH]c2ccc(O)cc12`, the activation is 10.8% (inactive). Take `CCCCCCCCCCCCCCCCCC(=O)OC(CC(=O)O)C[N+](C)(C)C` (configuration not stated): the activation was -37.9% (inactive). Turning to `COc1ccccc1N1CCN(CCN(C(=O)c2ccc(F)cc2)c2ccccn2)CC1`, the activation is 5.52% (inactive). Regarding `NC(N)=Nc1nc(CSCC/C(N)=N/S(N)(=O)=O)cs1`, the activation is -9.6% (inactive) and 12.2% (inactive). Take `CCN(CC)CCNC(=O)c1ccc(NS(C)(=O)=O)cc1`: the activation was -1.7% (inactive).

With `COc1ccccc1CN[C@@H]1CCCN[C@@H]1c1ccccc1`, the activation was -89.1% (inactive). Under `O=C(O)Cc1c[nH]c2ccc(O)cc12` stands 8.12% (inactive); under `CCN(CC)CCOC(=O)c1cc(Cl)c(N)cc1OC`, -18.7% (inactive); under `Cc1cccc(C(=O)NCN2CCN(c3ccccc3C#N)CC2)c1`, -16.7% (inactive).
